Assay [1] is described as follows: optical density shifts of acrAB sulA E. coli – strain DRC41, OD650, 48 h, E. coli filamentation inducer project, primary screen (AID 1152).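 Also: E. coli MC1000 strain DRC41 lacking acrAB efflux pump and sulA.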 The settings on record: higher = more signal, called active from +8 up or from −8 down.
The nature of assay [2]: probe aLefty1 binding on compound microarray – biochemical, small-molecule microarray, 635/667 nm fluorescence, primary screen (AID 1153).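 Also: score merges spot fluorescence with signal-to-noise ratio from the scanned slide images.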 The settings on record: higher = more signal.
A short description of assay [3]: plasmodial surface anion channel blockers, osmotic lysis – cell-based, P. falciparum Indochina, OD700, 1 h, primary screen (AID 1154). The settings on record: P. falciparum Indochina infected RBC osmotic lysis, higher = more signal, called active from +8 up or from −8 down.
A short description of assay [4]: plasmodial surface anion channel blockers, osmotic lysis – cell-based, P. falciparum Indochina, OD700, 2 h, primary screen (AID 1155).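 Also: lysis reports solute entry through the parasite surface anion channel PSAC.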 The settings on record: P. falciparum Indochina infected erythrocytes, higher = more signal, called active from +8 up or from −8 down.
Assay [5] is described as follows: changes in parasitized red cell lysis, either direction – P. falciparum Indochina, OD700, 3 h, PSAC antagonist project, primary screen (AID 1156). The settings on record: P. falciparum-infected erythrocytes, osmotic lysis, higher = more signal, called active from +8 up or from −8 down.
Assay [6] can be described thus: plasmodial surface anion channel blockers, osmotic lysis – cell-based, P. falciparum Indochina, OD700, 18 h, primary screen (AID 1157). The settings on record: P. falciparum Indochina infected erythrocytes, osmotic lysis OD700, 18 h; higher = more signal, called active from +8 up or from −8 down.
The nature of assay [7]: S6 kinase pathway phospho-S6 level changes – cell-based, A549, cytoblot, luminescence, serum-stimulated, primary screen (AID 1158).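 Also: serum-stimulated A549 lung adenocarcinoma cells; signal is phosphorylated S6 detected by cytoblot immunostaining with HRP secondary.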 The settings on record: 5 h, higher = more signal.
Assay [8] has as its target NADPH oxidase 2 (Homo sapiens) (UniProt P04839). As to the kind of experiment: compounds shifting NOX2 Amplex Red fluorescence – cell-based, HEK293-NOX2, PMA-stimulated, NOX inhibitor project, primary screen (AID 1159). Also: test concentration not given here. The settings on record: 45 min, higher = more signal, called active from +8 up or from −8 down.
For assay [9], the target named is NADPH oxidase 4 (Homo sapiens) (UniProt Q9NPH5). As to the kind of experiment: compounds shifting NOX4 Amplex Red fluorescence – cell-based, HEK293-NOX4, tetracycline-induced, NOX inhibitor project, primary screen (AID 1160). The settings on record: HEK293-NOX4, Amplex Red H2O2 fluorescence, 45 min; higher = more signal, called active from +8 up or from −8 down.
NADPH oxidase 4 (Homo sapiens), sequence (Q9NPH5 whole entry, looked up): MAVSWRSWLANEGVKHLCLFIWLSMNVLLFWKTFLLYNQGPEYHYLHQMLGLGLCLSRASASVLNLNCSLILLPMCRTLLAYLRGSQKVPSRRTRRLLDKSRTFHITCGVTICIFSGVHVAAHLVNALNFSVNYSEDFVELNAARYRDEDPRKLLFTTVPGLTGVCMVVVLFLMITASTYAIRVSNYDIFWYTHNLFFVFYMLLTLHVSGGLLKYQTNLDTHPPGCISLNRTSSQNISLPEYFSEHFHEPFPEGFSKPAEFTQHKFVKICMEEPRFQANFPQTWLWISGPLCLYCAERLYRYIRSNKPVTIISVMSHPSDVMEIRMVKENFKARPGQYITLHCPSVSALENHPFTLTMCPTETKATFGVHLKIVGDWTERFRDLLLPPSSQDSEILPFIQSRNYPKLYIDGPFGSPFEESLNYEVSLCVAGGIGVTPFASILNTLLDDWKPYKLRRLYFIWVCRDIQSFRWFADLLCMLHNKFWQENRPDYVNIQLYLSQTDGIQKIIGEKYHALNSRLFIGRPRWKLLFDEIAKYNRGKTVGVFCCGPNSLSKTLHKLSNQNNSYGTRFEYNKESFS
Assay [10] has as its target NADPH oxidase 5 (Homo sapiens) (UniProt Q96PH1). Nature of the assay: compounds shifting NOX5 Amplex Red fluorescence – cell-based, HEK293-NOX5, NOX inhibitor project, primary screen (AID 1161). The settings on record: HEK293-NOX5, ionomycin, 45 min, higher = more signal.
Assay [11] in a line: compound effects on lung adenocarcinoma cell viability – A549, calcein-AM fluorescence, 48 h, basal, profiling panel (AID 1162). Also: test concentration not given here. The settings on record: higher = more signal.
A short description of assay [12]: compound effects on differentiated 3T3-L1 adipocyte viability – cell-based, 3T3-L1 adipocytes, calcein-AM fluorescence, 48 h, basal, profiling panel (AID 1163). Also: test concentration not given here. The settings on record: 3T3-L1 adipocytes viability, higher = more signal.
The nature of assay [13]: compound effects on hepatocellular carcinoma cell viability – HepG2, calcein-AM fluorescence, 48 h, basal, profiling panel (AID 1164). Also: test concentration not given here. The settings on record: higher = more signal.
Assay [14] is described as follows: compound effects on multiple myeloma cell viability – MM1S, calcein-AM fluorescence, 48 h, basal, profiling panel (AID 1165).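 Also: viability of MM1S multiple myeloma cells under basal unstimulated conditions; test concentration not given here.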 The settings on record: higher = more signal.
Assay [15] is described as follows: calcein-AM signal in unstimulated myeloma cells – cell-based, calcein-AM fluorescence, 48 h, PK04 Diversity Set, profiling panel (AID 1166).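 Also: cells grown under basal conditions without added stimulus; test concentration not given here.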 The settings on record: RPMI8226 myeloma viability, higher = more signal.
Assay [16] is described as follows: JC-1 mitochondrial signal, unstimulated HepG2 cells – cell-based, JC-1 fluorescence, 24 h, 100 nL compound, profiling panel (AID 1167). Also: test concentration not given here. The settings on record: HepG2 mitochondrial potential, higher = more signal.
Assay [17] can be described thus: JC-1 mitochondrial signal, unstimulated adipocytes – cell-based, JC-1 fluorescence, 3T3-L1 adipocytes, 24 h, 100 nL compound, profiling panel (AID 1168). Also: test concentration not given here. The settings on record: JC-1 mitochondrial fluorescence, higher = more signal, called active from +8 up or from −8 down.
The nature of assay [18]: JC-1 mitochondrial signal, unstimulated myeloma cells – cell-based, JC-1 fluorescence, RPMI8226, 24 h, 100 nL compound, profiling panel (AID 1169). Also: test concentration not given here. The settings on record: JC-1 mitochondrial potential fluorescence, higher = more signal.
Assay [19] can be described thus: JC-1 mitochondrial signal, unstimulated MM1S myeloma – cell-based, JC-1 fluorescence, 24 h, 100 nL compound, profiling panel (AID 1170). Also: test concentration not given here. The settings on record: MM1S mitochondrial potential, higher = more signal.
Assay [20] in a line: resazurin metabolic signal in A549 cells – cell-based, resazurin fluorescence, 24 h, PK04 Diversity Set, profiling panel (AID 1171). Also: test concentration not given here. The settings on record: A549 viability, higher = more signal, called active from +8 up or from −8 down. For orientation: Alamar Blue is a resazurin reagent that responds to reducing activity.

Z-score and composite z-score data for 8 compounds are collected here from PubChem BioAssay.

Active and inactive are the calls of the source.

NADPH oxidase 5 (Homo sapiens), sequence (Q96PH1 whole entry, looked up): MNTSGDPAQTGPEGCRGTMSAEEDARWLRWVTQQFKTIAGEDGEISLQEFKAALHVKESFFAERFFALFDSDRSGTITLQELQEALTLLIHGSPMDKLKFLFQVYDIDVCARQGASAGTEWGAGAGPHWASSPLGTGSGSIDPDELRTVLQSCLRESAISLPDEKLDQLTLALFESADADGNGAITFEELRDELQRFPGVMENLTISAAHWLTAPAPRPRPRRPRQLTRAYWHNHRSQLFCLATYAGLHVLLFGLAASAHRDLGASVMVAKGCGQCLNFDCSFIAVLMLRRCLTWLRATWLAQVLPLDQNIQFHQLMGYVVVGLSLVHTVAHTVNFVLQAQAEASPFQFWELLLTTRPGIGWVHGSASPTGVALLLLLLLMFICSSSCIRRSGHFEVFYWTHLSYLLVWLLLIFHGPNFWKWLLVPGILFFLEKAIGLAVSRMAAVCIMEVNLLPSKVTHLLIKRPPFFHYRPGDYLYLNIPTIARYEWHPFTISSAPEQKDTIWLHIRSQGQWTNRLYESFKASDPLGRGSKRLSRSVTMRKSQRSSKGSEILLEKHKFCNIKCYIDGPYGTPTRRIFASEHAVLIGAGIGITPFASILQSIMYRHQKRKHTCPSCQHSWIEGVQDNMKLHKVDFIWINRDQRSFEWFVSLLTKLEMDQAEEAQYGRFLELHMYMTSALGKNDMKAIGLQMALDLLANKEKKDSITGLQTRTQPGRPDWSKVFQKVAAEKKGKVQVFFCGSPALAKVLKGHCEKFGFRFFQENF
NADPH oxidase 2 (Homo sapiens), sequence (P04839 whole entry, looked up): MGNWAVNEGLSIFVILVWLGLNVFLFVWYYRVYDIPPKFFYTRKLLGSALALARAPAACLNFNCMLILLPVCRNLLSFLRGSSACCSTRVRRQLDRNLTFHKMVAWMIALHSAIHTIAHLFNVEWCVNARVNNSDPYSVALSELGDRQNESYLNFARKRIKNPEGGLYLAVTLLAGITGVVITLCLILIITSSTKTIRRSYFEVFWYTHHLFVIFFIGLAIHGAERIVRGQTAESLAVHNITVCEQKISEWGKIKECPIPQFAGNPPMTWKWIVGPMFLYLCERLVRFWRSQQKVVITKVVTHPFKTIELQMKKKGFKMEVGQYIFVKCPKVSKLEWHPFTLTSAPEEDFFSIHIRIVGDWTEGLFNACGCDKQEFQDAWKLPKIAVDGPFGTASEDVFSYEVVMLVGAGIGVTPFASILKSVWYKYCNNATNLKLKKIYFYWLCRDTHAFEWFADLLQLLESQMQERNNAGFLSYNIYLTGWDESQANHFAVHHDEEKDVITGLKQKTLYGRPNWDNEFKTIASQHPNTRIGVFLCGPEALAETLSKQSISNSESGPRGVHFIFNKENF

With `C=C(C(=O)CC[C@H](OC(=O)c1cccnc1)c1ccc(CO)o1)C(C)C`, the z-score is -0.92 (inactive) in assay [1]; 1.73 (inactive) in [3]; -0.115 (inactive) in [4]; -0.158 (inactive) in assay [5]; -0.0363 (inactive) in assay [6]; -0.143 in [7]. The z-score is 0.637 (inactive) in assay [8]; 0.123 (inactive) in [9]; -0.0889 in [10]; -0.242 in [11]; -0.449 in [12]; -0.676 in assay [13]. The z-score was -0.66 in assay [14]; 0.202 in assay [15]; -2 in assay [16]; -1.78 (inactive) in assay [17]; 0.322 in [18]; -0.458 in [19]. Besides, the z-score in assay [20] is -0.361 (inactive). In assay [2], this compound came in with a composite z-score of 0.333.

Consider `COCCOC(=O)N1C(=O)[C@@]2(c3cc(C#CC4=CCCCC4)ccc31)[C@H](c1ccc(O)cc1)N1[C@H](c3ccccc3)[C@H](c3ccccc3)OC(=O)[C@H]1[C@@H]2C(=O)Nc1nc2ccccc2s1`, for which the z-score is -0.567 (inactive) in [1]; 2.09 (inactive) in assay [3]; 1.76 (inactive) in assay [4]; 0.599 (inactive) in assay [5]; 1.81 (inactive) in assay [6]; -0.507 in assay [7]. The z-score is 1.55 (inactive) in [8]; -0.0515 (inactive) in [9]; 0.897 in assay [10]; -0.0695 in assay [11]; -0.898 in assay [12]; 0.0669 in assay [13]. The z-score was -1.01 in assay [14]; -1.65 in assay [15]; -2.79 in assay [16]; -0.451 (inactive) in assay [17]; -0.941 in assay [18]; -0.887 in [19]. In [20], the z-score is -0.304 (inactive). In assay [2], this compound had a composite z-score of 0.571.

With `COC(=O)[C@@]1(Cc2ccc(F)cc2)[C@H]2c3cc(C(=O)N4CCCC4)n(CCF)c3C[C@H]2CN1C(=O)c1ccccc1`, the z-score is -0.379 (inactive) in [1]; 6.17 (inactive) in [3]; 0.237 (inactive) in assay [4]; 0.423 (inactive) in assay [5]; 0.715 (inactive) in [6]; 0.563 in assay [7]. In addition, the z-score in [8] was 0.6 (inactive); in [9], -0.248 (inactive); in assay [10], -0.159; in assay [11], -0.719; in [12] it was 0.251; in [13], 0.426. Moreover, the z-score was -1.04 in [14]; -0.374 in assay [15]; 1.98 in assay [16]; -0.000991 (inactive) in [17]; -0.0725 in assay [18]; 0.26 in assay [19]. Moreover, the z-score in assay [20] was 0.763 (inactive). Besides, the composite z-score in [2] amounted to 2.02.

Consider `CC(C)(C)N1CC=CC23O[C@@H]4C=CCOC(=O)[C@@H]4[C@H]2C(=O)N(CCCO)[C@@H]3C1=O` (stereo not given in full), for which the z-score in assay [1] was 0.799 (inactive); in assay [3], -0.103 (inactive); in assay [4] it was -0.831 (inactive); in assay [5], 0.858 (inactive); in assay [6], -1.53 (inactive); in [7], 0.364. In addition, the z-score in [8] was -0.693 (inactive); in assay [9] it was -0.00336 (inactive); in [10], -1.09; in [11], 0.495; in assay [12] it was 1.55; in assay [13], -0.0446. The z-score in [14] was 0.656; in [15], -0.664; in assay [16], -0.57; in [17] it was -0.272 (inactive); in assay [18] it was -0.379; in assay [19], 0.745. Besides, the z-score in assay [20] is -0.89 (inactive). In assay [2], this compound registered a composite z-score of -0.429.

Consider `C=C(/C(=C/C[C@@H](OC(=O)c1ccncc1)c1ccc(OCCO)cc1)c1cc(C(=O)OC)ccc1OC)C(C)C`, for which the z-score in assay [1] was 0.927 (inactive); in assay [3] it was 17.9 (active); in [4], 2.79 (inactive); in assay [5], 2.56 (inactive); in assay [6], 1.02 (inactive); in assay [7] it was 0.596. Besides, the z-score in assay [8] was -2.45 (inactive); in assay [9] it was -1.24 (inactive); in assay [10] it was -1.86; in assay [11] it was -0.738; in assay [12] it was 0.61; in assay [13], 0.391. For the same compound, the z-score is -0.166 in assay [14]; 0.687 in assay [15]; 2.81 in assay [16]; 0.436 (inactive) in assay [17]; -0.177 in [18]; -0.744 in [19]. Moreover, the z-score in [20] was 1.4 (inactive). The composite z-score in assay [2] was -0.0984.

Regarding `Cc1ccc(F)cc1S(=O)(=O)N[C@@H]1CCN(Cc2ccc(Oc3ccccc3)cc2)C1`, the z-score was -12.2 (active) in assay [1]; 7.61 (inactive) in [3]; 1.9 (inactive) in assay [4]; 0.701 (inactive) in assay [5]; 1.19 (inactive) in assay [6]; -0.766 in assay [7]. The z-score in assay [8] is -0.615 (inactive); in assay [9], -1.08 (inactive); in assay [10], -1.67; in assay [11], -1.26; in [12], -0.119; in [13] it was -1.25. For the same compound, the z-score in assay [14] was -3.43; in [15] it was -3.16; in assay [16] it was 0.998; in assay [17], 0.546 (inactive); in [18] it was -1.19; in assay [19], -2.3. Further, in [20], the z-score is -0.214 (inactive). Besides, the composite z-score in assay [2] is 0.266.

Take `O=C1c2ccccc2[C@](Cc2ccccc2I)(C(=O)NCCN2CCOCC2)[C@H](c2ccc(CO)cc2)N1Cc1ccccc1`: the z-score is -0.381 (inactive) in assay [1]; 4.18 (inactive) in assay [3]; 0.815 (inactive) in assay [4]; -0.188 (inactive) in assay [5]; 0.352 (inactive) in assay [6]; -0.0041 in [7]. Further, the z-score in [8] is 0.744 (inactive); in assay [9], 0.91 (inactive); in [10], 0.665; in [11], -0.0426; in assay [12], 0.193; in [13], 1.14. For the same compound, the z-score is 0.211 in assay [14]; -0.347 in assay [15]; 0.642 in assay [16]; 0.421 (inactive) in assay [17]; 0.231 in [18]; -0.462 in [19]. The z-score in assay [20] is 0.0188 (inactive). In [2], this compound gave a composite z-score of 0.641.

As to `[N-]=[N+]=NCc1ccccc1C[C@@]1(C(N)=O)N=C(c2ccc(OCCCO)cc2)O[C@@H]1c1ccccc1CN=[N+]=[N-]`, the z-score in [1] is 0.315 (inactive); in assay [3], 26.2 (active); in [4], 10.1 (active); in assay [5] it was 1.31 (inactive); in assay [6], 1.38 (inactive); in assay [7], -0.107. In addition, the z-score in assay [8] is 0.415 (inactive); in assay [9], 0.14 (inactive); in assay [10], -1.66; in [11] it was 0.703; in [12] it was -0.323; in [13], 1.42. For the same compound, the z-score in assay [14] is -1.25; in [15], -3.08; in [16], 1.18; in assay [17], -0.301 (inactive); in [18], -1.1; in [19], -0.422. In addition, the z-score in [20] is -0.136 (inactive). In assay [2], the composite z-score was determined as 0.315.
